This is a sample that favours compounds with a hit; in the whole collection about 2.9% have one here.
GALC G270D up: raises human GALC G270D mutant activity in cells; P54803; 145M-Twi-hGALC-G270D cells (Twitcher mouse brain line with human GALC G270D), HMU-beta-Gal fluorescence, 48 h; Potency, µM (highest dose often 57.5 µM), usual class: activators; 45,000 compounds, 0.1% hits; also: potency is read from the fitted curve at half-maximal effect; 0% is about no effect; nearly all actives have a fitted effect of over 65% in size
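Fluorogenic HMU-b-Gal hydrolysis (0.1 mM final, pH 5.2 citrate-phosphate with 1 mg/mL sodium taurocholate; carbonate stop buffer) measures mutant GALC activity after compound treatment of live 145M-Twi Twitcher brain cells stably carrying human GALC-G270D, with wild-type GALC line alongside; activation sought.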
OvCa metastasis: blocks SKOV3ip1 adhesion and invasion in omental model; SKOV3ip1-GFP adhesion/invasion on 3D omental model, fluorescence; Potency, µM (series often up to 45.8 µM), without a hit: at the highest dose activity change, negative = inhibition, usual class: inhibitors; 46,000 compounds, 0.1% hits;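 also: potency is read from the fitted curve at half-maximal effect; plate controls were DMSO wells for no effect and tomatine positive control wells for full effect; nearly all actives have a fitted effect of over 65% in size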
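qHTS, 4-pt dose (0.36-46 umol/L); SKOV3ip1-GFP, 1,200 cells/well, no FBS; primary omental fibroblast/mesothelial co-culture 48 h pre-grown; 2 h RT + 16 h 37 C; PBS wash, 4% PFA; GFP count 488/509 nm.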
FH mod: Identification of activators of human fumarate hydratase by quantitative high-throughput screening; Potency, µM (top dose mostly 79.9 µM), without a hit: top-dose activity change, negative = inhibition, most hits filed as inhibitors; AID 1347055, 2019; 54,000 compounds, 0.22% hits; FH coupled MDH/diaphorase resazurin fluorescence, 15 min; also: potency is read from the fitted curve at half-maximal effect; % is scaled to controls: 0 for no effect and ±100 for the full control effect; the screen sought activators but most active calls are inhibition curves; nearly all actives have a fitted effect of over 45% in size
DRV1 agonist: GPR32 (DRV1) agonism, beta-arrestin recruitment. O75388. CHO-K1 GPR32 beta-arrestin PathHunter luminescence, 90 min; zero percent set by DMSO-only wells. activation, % at 76.9 µM. 48,000 compounds, 2.5% hits;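 active = activation of at least 60% and not above a set upper limit, about 1 call in 100 departs from these limits; inconclusive = activation of 40% to 60%, or above that upper limit; inactive = activation under 40%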; also: 0% is about no effect
Target sequence (O75388 whole entry, looked up): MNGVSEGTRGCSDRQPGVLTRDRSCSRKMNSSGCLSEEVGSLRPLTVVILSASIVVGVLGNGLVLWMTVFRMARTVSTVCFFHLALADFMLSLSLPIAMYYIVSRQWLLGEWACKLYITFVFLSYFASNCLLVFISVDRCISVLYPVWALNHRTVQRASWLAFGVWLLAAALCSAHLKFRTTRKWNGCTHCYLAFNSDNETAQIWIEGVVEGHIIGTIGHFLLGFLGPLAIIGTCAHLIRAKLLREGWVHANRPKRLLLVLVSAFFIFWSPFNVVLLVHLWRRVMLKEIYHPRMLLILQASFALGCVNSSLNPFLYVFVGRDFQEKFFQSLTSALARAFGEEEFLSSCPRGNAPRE
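Engineered CHO-K1 line co-expressing GPR32-ProLink and EA-beta-arrestin. Compound treatment lasted 90 min at 37 °C. Luminescence was recorded after 1 h with substrate at ambient temperature, relative to DMSO basal wells.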
* marks the source's active call; other numbers are inactive results; i = inactive; ? = inconclusive; · = not tested or not shown; [ ] = another dose, or the depositor's remark. Unless noted, calls follow the shape of the dose curve; as a rule, active = well fitted curve in the direction sought with a large enough effect; inconclusive = small, poorly fitted or top-dose-only effect, or another doubt; inactive = no such curve, though single readings can be large; an effect the other way counts as inactive or inconclusive.

SMILES	GALC G270D up	OvCa metastasis	FH mod	DRV1 agonist
CCOC(=O)c1cccc(NC(=O)c2cc3cc4cc(OC)ccc4nc3s2)c1	i	17.0%	-1.1%	100.8*
COc1cc(N2CCN(C(C)=O)CC2)ccc1Nc1ncc(Cl)c(Nc2ccc(N3CCN(C(C)=O)CC3)cc2OC)n1	·	·	-11.2%	·
Cc1ccc(NC(=O)c2cc(S(=O)(=O)NCCc3ccc(Cl)cc3)ccc2F)cc1	i	i	?	36.0
CCCOC(=O)c1cccc(Nc2nc(CCC)cc(=O)[nH]2)c1	·	i	·	86.9*
Cc1ccccc1-c1nc2cc(NC(=O)Cc3ccc(Cl)cc3)ccc2o1	i	i	4.1%	118.0*
CC(=O)c1cc(-c2ccccc2)n(CC(=O)NCc2ccccc2C)c1C	·	-6.1%	·	79.7*
Cc1ccc(NC(=O)Cn2c(=O)ccc3cc(S(=O)(=O)N4CCC(C)CC4)ccc32)cc1C	i	10.6%	2.7%	70.0*
Cc1nn(Cc2ccccc2Cl)c(C)c1NC(=O)c1cc(C(C)C)on1	·	-0.9%	·	86.1*
O=C(Nc1cccc(-c2cn3cccnc3n2)c1)c1cc(Br)ccc1Cl	i	3.6%	-1.4%	82.8*
CCOC(=O)c1nnn(CC(=O)Nc2cc(C)cc(C)c2)c1C(=O)OCC	i	3.5%	1.8%	-7.3
N#Cc1ccc(-c2c(-c3ncn[nH]3)sc(N3CCOCC3)c2C#N)c(F)c1	·	·	7.0%	·
O=C(CCNS(=O)(=O)c1ccc(Br)s1)Nc1ccc(Br)cc1	i	-7.3%	-9.2%	88.6*
COc1ccc(NC(=O)c2sc3nc4c(cc3c2N)CCCCCC4)cc1Cl	i	-21.8%	9.8%	26.5
NCC(CNc1nc(Nc2cccc(NC(=O)N3CCCC3)c2)ncc1I)C(=O)c1cccs1 (configuration not stated)	·	·	-0.2%	·
C[C@@H]1O[C@@H](O[C@@H]2[C@@H](O)[C@H](O[C@H]3CC[C@@]4(C)C(CC[C@]5(C)C4CC=C4[C@@H]6CC(C)(C)CC[C@]6(C(=O)O[C@@H]6O[C@H](CO)[C@@H](O)[C@H](O)[C@H]6O)CC[C@]45C)C3(C)C)O[C@H](C(=O)O)[C@H]2O)[C@H](O)[C@H](O)[C@H]1O (some centres not stated)	·	·	-1.4%[20.6 µM]	·
CN(C)c1ccc(CNC(=O)Cn2c(=O)oc3cc(S(=O)(=O)N4CCCCCC4)ccc32)cc1	i	-1.1%	-6.2%	112.7*
CCOc1ccc(NC(=O)c2nc(S(=O)(=O)Cc3ccccc3F)ncc2Cl)cc1	i	?	-4.6%	-25.3
Cc1ccc(Cl)cc1NC(=O)CSc1nc(C)c(C)c(C)c1C#N	i	i	-1.0%	115.2*
COc1ccc(CCNc2ncnc3c2cnn3-c2ccc(F)cc2)cc1	i	-4.2%	9.3%	66.4*
COc1cc2nc(SCC(=O)Nc3c(C)cc(C)cc3C)n3nc(CCn4c(C)nc5ccccc54)nc3c2cc1OC	i	-4.9%	0.7%	83.2*
COc1ccc2[nH]cc(CCNC(=O)Nc3c(C)cccc3C)c2c1	i	-9.5%	-7.0%	32.2
[2H]C([2H])([2H])C(OC(=O)[C@H](C)N[P@](=O)(OC[C@H]1O[C@@H](n2ccc(=O)[nH]c2=O)[C@](C)(F)[C@@H]1O)Oc1ccccc1)C([2H])([2H])[2H]	·	·	12.4%	·
CC(C)=C1C[C@@]2(C)C(=CC1=O)CC[C@@H](OC(=O)/C(C)=C/CO)[C@@H]2C	·	·	5.4%[53.3 µM]	·
CC1(C)CCC2(C(=O)OC3OCC(O)C(O)C3O)CCC3(C)C(=CCC4C5(C)CC(O)C(OC6OC(COC7OCC(O)C(O)C7O)C(O)C(O)C6O)C(C)(C)C5CCC43C)C2C1 (configuration not stated)	·	·	-1.3%[20.6 µM]	·
COc1c(CCC(=O)O)cccc1O[C@@H]1O[C@H](CO)[C@@H](O)[C@H](O)[C@H]1O	·	·	-0.2%[53.3 µM]	·
SMILES	GALC G270D up	OvCa metastasis	FH mod	DRV1 agonist
CCCCN(CC)C(=O)c1cc2c(=O)n3cccc(C)c3nc2n1C	i	13.4%	-4.5%	-17.7
Cc1oc(-c2ccccc2)nc1CNC(=O)Nc1ccccc1	i	-2.6%	-32.4%	?
Cc1cc(=O)oc2c3c(ccc12)OCN(Cc1ccccc1Cl)C3	?	1.9%	-1.6%	-1.2
C=C1C[C@@]2(O)O[C@@]3(C[C@H]2C(C)C)[C@@H](C)CC[C@@H]13	·	·	0.0%	·
CCCCNc1nc2c(c(=O)n(C)c(=O)n2C)n1CC(O)COc1ccccc1C (configuration not stated)	i	5.3%	-7.2%	66.6*
CCOc1ccc(S(=O)(=O)N2CCC(n3c(C)nc4cccnc43)CC2)cc1	i	9.2%	-11.8%	75.6*
Cc1ccc(-n2ncc3c(N4CCN(CCO)CC4)ncnc32)cc1Cl	i	1.7%	-12.2%	65.1*
CC(=O)OC1CC(O)(C(C)C)C2C(OC(=O)c3ccc(O)cc3)C=C(C)C(=O)CC12C (configuration not stated)	·	·	-3.5%[53.3 µM]	·
CCn1c(CN2CCCCC2)nc2cc(NC(=O)c3ccc([N+](=O)[O-])cc3)ccc21	i	-5.6%	4.8%	70.5*
Cc1ccccc1-c1nc(CS(=O)(=O)CC(=O)NCCCc2ccccc2)c(C)o1	i	5.3%	-28.8%	79.9*
CN1CCCCC1CCN1c2ccccc2Sc2ccc(S(C)=O)cc21 (configuration not stated)	i	·	5.2%[53.3 µM]	64.5*
CCC(Oc1ccccc1)C(=O)N1CCN(Cc2cc(=O)n3nc(-c4cccc(C)c4)sc3n2)CC1 (configuration not stated)	i	4.1%	0.7%	60.7*
CC(C)OCCCn1c(SCC(=O)Nc2ccc(F)cc2)nc2c(sc3ccccc32)c1=O	i	17.2%	0.8%	-3.7
CCCS(=O)(=O)c1nc(S(=O)(=O)c2ccc(C)cc2)c(N(CC)CC)s1	7.94µM*	?	-24.8%	-34.1
CO[C@H]1/C=C/[C@@](C)(O)/C=C/C(=O)O[C@H](C)[C@@H](C)CC/C=C/1C	·	·	-9.9%[53.3 µM]	·
COCCN1C(=O)c2[nH]nc(-c3cc(C)ccc3O)c2C1c1ccc(C(C)C)cc1 (configuration not stated)	i	?	-26.7%	25.2
CCOc1ccc(C(=O)Nc2ccc(-c3nc4cc(C(C)C)ccc4o3)cc2)cc1Cl	i	2.2%	14.7%	84.0*
COc1ccc(CCNS(=O)(=O)c2ccc(F)c(C(=O)Nc3ccc(Cl)cc3)c2)cc1OC	i	-9.1%	-26.0%	63.6*
Cc1ccc(CN2C(=O)C(O)(c3c[nH]c4ccccc34)c3cc(Cl)ccc32)cc1 (configuration not stated)	i	?	?	87.0*
CCc1cccc(CC)c1-n1c(C=C(C)C)c(C(=O)N2CCNCC2)cc(-c2nc(-c3ccc(C(F)(F)F)cc3)cs2)c1=O	·	·	-15.0%[53.3 µM]	·
CC1(C)CC[C@]2(C(=O)O)CC[C@]3(C)C(=CCC4[C@@]5(C)C[C@@H](O)[C@H](O)[C@@](C)(CO)C5CC[C@]43C)[C@@H]2[C@@H]1O (some centres not stated)	·	·	-3.4%[53.3 µM]	·

High-throughput results deposited in PubChem by National Center for Advancing Translational Sciences (NCATS).
